# D1 PAM = human D1 dopamine receptor positive modulation. P21728. HEK293 TREx D1 cells, calcium flux, dopamine EC20 potentiation. potentiation, % at 10 µM. 360,000 compounds, 0.036% hits; in the data active means potentiation above about 30%; further: 0% is about no effect
# TRHR ag = TRH receptor (human) agonism | TRHR cells, calcium flux fluo-8, FDSS agonist mode | activation, % at 2 µM | 360,000 compounds, 0.18% hits | AID 493084; further: 0% is about no effect
# Target sequence (P34981 whole entry, looked up): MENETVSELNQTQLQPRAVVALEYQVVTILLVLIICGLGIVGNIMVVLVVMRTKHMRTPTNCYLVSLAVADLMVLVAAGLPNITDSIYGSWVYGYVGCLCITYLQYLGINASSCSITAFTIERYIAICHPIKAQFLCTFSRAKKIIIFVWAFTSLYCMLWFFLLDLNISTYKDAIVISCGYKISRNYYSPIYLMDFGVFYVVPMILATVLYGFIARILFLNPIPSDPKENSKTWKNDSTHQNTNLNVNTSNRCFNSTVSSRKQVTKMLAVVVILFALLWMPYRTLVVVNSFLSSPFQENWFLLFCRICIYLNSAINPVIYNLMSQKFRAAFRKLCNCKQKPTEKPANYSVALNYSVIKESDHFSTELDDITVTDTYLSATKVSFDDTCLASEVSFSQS
#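 TRHR-expressing cells, plated overnight in medium with 10% serum, were loaded with fluo-8 calcium dye at room temperature. After a 10 s baseline, library compound was pin-added and calcium release was recorded kinetically (ex 480/em 530) as agonist response.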
# D1 antagonist = blocks dopamine activation of the human D1 receptor | P21728 | HEK293 TREx D1 cells, calcium flux, dopamine EC80; stronger effect = lower value | activity change, negative = inhibition, % at 10 µM | 360,000 compounds, 3.2% hits | AID 504652; in the data active means activity change below about -30%; further: on the % scale 0 is the no-effect control and ±100 the full control effect
#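 Allosteric or orthosteric antagonism assessed as attenuation of the calcium response to EC80 dopamine, added 180 s after compound, in induced HEK293 Trex D1 cells loaded with no-wash calcium dye.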
# TRHR enhancer = allosterically enhances the human TRH receptor; 360,000 compounds, 0.66% hits; P34981; enhancement, % at 2 µM; AID 493056; TRHR cells, fluo-8 calcium fluorescence, EC20 TRH enhancement; in the data active means enhancement above about 30%; further: 0% is about no effect
#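 TRHR-expressing cells loaded with fluo-8 calcium dye were read kinetically (ex 480/em 530) during compound addition, then stimulated with an EC20 of TRH (10 nM final). Enhancement of the Gq-mediated intracellular calcium response was scored.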
# D1 ag = activates the human D1 dopamine receptor; HEK293 T-REx D1 cells, calcium flux, agonist mode; AID 504660; activation, % at 2 µM; P21728; 360,000 compounds, 1% hits; further: 0% is about no effect
#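 Agonism was scored from calcium flux recorded over 180 s (1 read/s) after pintool compound addition, following a 10-cycle baseline. Cells were inducible force-coupled HEK293 TREx D1, plated overnight at 30 C and loaded with no-wash calcium dye.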
# The depositor's hits bear a star; nt = not tested or not shown; ! = not active in a repeat. This is a sample that favours compounds with a hit; in the whole collection about 4.6% have one here. Unless noted, no stated cut-off is given here; in the data, active means activation above about 30%; inactive means the rest.
SMILES,D1 PAM,TRHR ag,D1 antagonist,TRHR enhancer,D1 ag
CN(C)CCCN(C(=O)c1ccc([N+](=O)[O-])o1)c1nc2cc3c(cc2s1)OCO3,-2,1,-47*,2,1
COc1ccc(OC)c(S(=O)(=O)N2CCN(Cc3ccccc3)CC2)c1,0,0,0,31*,6
CCOc1ccccc1Nc1nc(-c2ccc(C)cc2)c(CC(=O)O)s1,-10,0,-10,-7,0
CCc1nn2c(=O)cc(COC(=O)c3ccc(NC(=O)c4cccs4)cc3)nc2s1,0,0,-4,-5,1
CCC(=O)N1CCc2cc(S(=O)(=O)NCCC(=O)NCc3ccc(F)cc3)ccc21,-2,0,-20,-6,0
Cc1cc(CSC(=N)N)c(CSC(=N)N)cc1C,-3,1,-95*,-23,2
C=CCc1ccc(OCC(O)CN2CCN(c3ccccc3)CC2)c(OC)c1 (stereo not drawn),-11,0,-31*,0,14
CCN1CCN(c2c(/C=C3\SC(=S)N(Cc4ccco4)C3=O)c(C)c(C#N)c(=O)n2C)CC1,-6,-1,-4,32*,235*
CCN(CC)S(=O)(=O)c1ccc(NC(=O)COC(=O)CNS(=O)(=O)/C=C/c2ccccc2)cc1,-6,-1,-31*,7,6
COCCCNC(=O)C1CCCN(c2nn3cc(-c4ccc(C)cc4)nc3s2)C1 (stereo not drawn),5,0,1,-9,-1
COc1cc2c(cc1OC)-c1n[nH]c(=S)n1C(C)(C)C2,-12,-1,-59*,0,0
Cc1cccc(N2CCN(S(=O)(=O)c3ccc4c(c3)C(C(C)C)C(=O)N4)CC2)c1C (stereo not drawn),0,-1,-37*,2,6
O=C(NN=C1CCCC1)c1sc2ccccc2c1Cl,-2,1,-14,5,0
CNC(=S)N/N=C(\C)c1ccc(Cl)c(Cl)c1,3,0,2,1,-4
CCCn1c(/C=C/c2ccco2)nc2ccccc21,-2,0,1,-5,9
CC1=CC(=O)C(C(C)C)=C/C1=N/OS(=O)(=O)c1ccccc1,-8,1,-31*,-11,11
CC(=O)c1sc(NC(=O)c2c(-c3ccccc3)c(-c3ccccc3)nn(C)c2=O)nc1C,-1,0,9,-4,2
COC(=O)Cn1c2ccccc2c2nc3ccccc3nc21,-2,-1,-37*,-2,4
CN(C)S(=O)(=O)N(CC(=O)NCc1ccccc1)c1ccccc1,1,0,-19,-6,1
Cc1ccc(C)c(CN2C(=O)N(c3cc(Cl)ccc3C)S(=O)(=O)c3ccccc32)c1,-3,0,-12,0,1
COC(=O)c1cc(NC(=O)c2ccc(F)cc2)cc(C(=O)OC)c1,3,0,13,-6,1
CCN(CC)c1ccc(/C=C2\C(=N)N3N=C(CC(=O)N4CCOCC4)SC3=NC2=O)cc1,0,34*,12,-5,115*
COc1ccc(OC)c(NC(=O)Cn2cc(C(=O)c3cccs3)c3ccccc32)c1,4,0,-34*,7,1
O=C(Nc1ccc(F)cc1)Nc1ccc2snnc2c1,-4,3,-31*,-6,48*
COc1cccc(CNC(=O)COC(=O)/C(C#N)=C/c2ccc(N(C)C)cc2)c1,nt,13,-17,1,74*
SMILES,D1 PAM,TRHR ag,D1 antagonist,TRHR enhancer,D1 ag
CN(C1CCCCC1)S(=O)(=O)CCNC(=O)c1ccccc1,1,0,-67*,0,0
CCc1nc2ccccc2c(C(=O)O)c1C,-3,-1,3,-3,2
CCOC(=O)c1ccc(NC(=O)NCc2ccccc2)cc1,-6,0,-9,-10,7
COc1ccccc1NC(=S)N1CCNC(=O)C1CC(=O)Nc1cccc(C)c1 (stereo not drawn),-6,-1,6,-4,1
CSC1=N/C(=C\c2ccccc2C)C(=O)S1,3,1,5,32*,3
Cc1ccc(OCC(=O)OCc2cc(=O)n3nc(-c4cccs4)sc3n2)cc1C,0,1,19,0,3
O=C(Nc1cccc(Br)c1)c1ccc(OC2CSC2)cc1,-4,1,-36*,9,3
CC(=O)N1N=C(c2cccc([N+](=O)[O-])c2)OC1(C)CC(=O)Nc1ccccc1 (stereo not drawn),-10,0,-77*,11,2
Cc1c(Cl)cccc1NC(=O)CCS(=O)(=O)c1ccc2c(c1)CC(C)N2C(=O)C1CC1 (stereo not drawn),-2,-1,-17,-3,7
Cc1c(C(=O)N2CCN(Cc3ccccc3)CC2)oc2c1C(=O)CCC2,3,0,-3,-3,1
CCCCn1c(/C=C/c2ccco2)nc2ccccc21,-5,1,-5,-9,30*
NCCOc1ccccc1Cc1ccccc1,-24,-1,-55*,7,62*
Cc1ccc2c(=O)c(C(=O)c3cccc(Cl)c3)cn(CC(=O)NC3CCCCC3)c2n1,-4,-1,0,8,3
Cc1cc2c(s1)c1cnn(Cc3ccc(C(C)(C)C)cc3)c(=O)c1n2C,-1,0,7,2,4
COc1cc(CN(C(=O)c2oc3ccccc3c2C)C2CCS(=O)(=O)C2)cc(OC)c1OC (stereo not drawn),1,0,-5,2,7
COc1ccccc1Oc1ccc(N2CC(C(=O)OCC(=O)c3ccccc3)CC2=O)cc1 (stereo not drawn),-13,1,-30*,8,5
COc1ccccc1CNS(=O)(=O)c1ccc2c(c1)CC(C)N2C(=O)C1CCC1 (stereo not drawn),-17,0,-32*!,-7,20
CCOC(=O)CSc1nnc(-c2c[nH]c3ccccc23)n1CC,nt,0,-3,10,12
CC(C)CNC1CCS(=O)(=O)C1 (stereo not drawn),10,-1,-13,-2,1
Cc1cc[n+](-c2[nH]c(=O)sc2/C=N/NC([S-])=Nc2ccccc2)cc1C,-7,4,8,3,6
COC(=O)c1sccc1S(=O)(=O)NC(C)c1cnn(-c2ccc(OC)cc2)c1C (stereo not drawn),1,0,-50*,-1,3
Cc1ccc(S(=O)(=O)N(CC(=O)N2CCc3ccccc3C2)c2ccc(C)c(C)c2)cc1,-1,1,0,-6,1
Cc1nc(C)c(C(=O)NCc2ccc(Cl)cc2)o1,-1,0,-61*,-2,4
N#CCC(CNc1ncc(C(F)(F)F)cc1Cl)OC(=O)c1ccc(Cl)cc1Cl (stereo not drawn),-3,0,9,-2,31*
COc1ccc(NC(=O)Nc2cnccn2)c(OC)c1,-9,0,-4,-5,2
COc1cccc(NC(=S)N2CCCN(Cc3ccc(F)cc3)C2)c1,-12,0,-41*,1,12

# Source: PubChem
